From PubChem BioAssay AID1159580 (chemical genetic matrix, 2015)
Several values for one entry are separate records, joined by “and”; a condition that tells them apart may be missing. Equal entries are not always repeated. The whole screen tested about 5,500 compounds, of which about 2,000 (36%) were called active. Not shown: some 18% with an inconclusive outcome. Cut-off read from the data, not from the text of the source: active = normalized growth mostly below about 0.91 (no sharp cut-off); inconclusive = no clear call, values can overlap the other calls; inactive = mostly above about 0.92. Some of the results follow.

Assay: chemical genetic growth profiling, strain panel (AID 1159580);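 note: tested at 20 µM; growth read once vehicle control cultures reached saturation at 30 °C; 1 = growth at the plate median or of vehicle wells; lower values mean less growth of the strain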
Conditions: S. cerevisiae deletion strains, growth OD

Measured: normalized growth

COC(=O)/C(=C1\OC(=O)C(c2ccccc2)=C1O)c1ccccc1
inactive: locus YAL013W, strain DEP1, stronger effect = lower value 1.01 | locus YAL021C, strain ccr4, stronger effect = lower value 0.979 | locus YAL026C, strain drs2, stronger effect = lower value 0.979 | locus YAL030W, strain snc1, stronger effect = lower value 0.981 | locus YBL061C, strain skt5, stronger effect = lower value 0.977 | locus YBR009C, strain hhf1, stronger effect = lower value 1 | locus YBR021W, strain FUR4, stronger effect = lower value 0.963 | locus YBR023C, strain chs3, stronger effect = lower value 0.976 | locus YBR171W, strain sec66, stronger effect = lower value 0.987 | locus YBR229C, strain ROT2, stronger effect = lower value 0.993 | locus YBR231C, strain swc5, stronger effect = lower value 0.985 | locus YBR279W, strain paf1, stronger effect = lower value 0.984 | locus YCL011C, strain gbp2, stronger effect = lower value 0.979 | locus YCL016C, strain dcc1, stronger effect = lower value 0.981 | locus YCL029C, strain bik1, stronger effect = lower value 0.987 | locus YCL061C, strain MRC1, stronger effect = lower value 0.966 | locus YCL069W, strain vba3, stronger effect = lower value 0.968 | locus YCR088W, strain abp1, stronger effect = lower value 0.962 | locus YDL005C, strain med2, stronger effect = lower value 0.974 | locus YDL035C, strain GPR1, stronger effect = lower value 1 | locus YDL040C, strain nat1, stronger effect = lower value 0.969 | locus YDL074C, strain BRE1, stronger effect = lower value 1.03 | locus YDL101C, strain DUN1, stronger effect = lower value 1.01 | locus YDL134C, strain PPH21, stronger effect = lower value 0.998 | locus YDL185W, strain tfp1, stronger effect = lower value 0.987 | locus YDL192W, strain arf1, stronger effect = lower value 1 | locus YDR001C, strain nth1, stronger effect = lower value 0.958 | locus YDR069C, strain doa4, stronger effect = lower value 1.01 | locus YDR101C, strain arx1, stronger effect = lower value 1 | locus YDR137W, strain rgp1, stronger effect = lower value 0.967 | locus YDR150W, strain NUM1, stronger effect = lower value 0.987 | locus YDR159W, strain sac3, stronger effect = lower value 0.974 | locus YDR162C, strain NBP2, stronger effect = lower value 1.02 | locus YDR195W, strain ref2 0.943 | locus YDR297W, strain sur2, stronger effect = lower value 0.977 | locus YDR318W, strain mcm21, stronger effect = lower value 0.986 | locus YDR334W, strain swr1, stronger effect = lower value 0.971 | locus YDR335W, strain msn5, stronger effect = lower value 0.982 | locus YDR388W, stronger effect = lower value 0.993 | locus YDR392W, strain spt3, stronger effect = lower value 0.972 | locus YDR502C, strain sam2, stronger effect = lower value 1.01 | locus YEL003W, strain gim4, stronger effect = lower value 0.985 | locus YEL037C, strain rad23, stronger effect = lower value 0.973 | locus YEL061C, strain CIN8 (second series), stronger effect = lower value 0.964 | locus YEL061C, strain CIN8, stronger effect = lower value 0.984 | locus YER015W, strain faa2, stronger effect = lower value 0.967 | locus YER016W, strain bim1, stronger effect = lower value 0.984 | locus YER110C, stronger effect = lower value 0.997 | locus YER111C, strain swi4, stronger effect = lower value 0.976 | locus YER155C, strain BEM2 (second series), stronger effect = lower value 1 | locus YER155C, strain BEM2, stronger effect = lower value 0.994 | locus YER167W, strain BCK2, stronger effect = lower value 0.999 | locus YFR010W, strain ubp6, stronger effect = lower value 0.991 | locus YGL078C, strain dbp3, stronger effect = lower value 0.993 | locus YGL086W, strain mad1, stronger effect = lower value 1.01 | locus YGL167C, strain pmr1, stronger effect = lower value 0.951 | locus YGL173C, strain kem1, stronger effect = lower value 0.993 | locus YGL227W, strain vid30, stronger effect = lower value 0.977 | locus YGL240W, strain doc1, stronger effect = lower value 1.02 | locus YGL248W, strain PDE1, stronger effect = lower value 1 | locus YGL253W, strain hxk2, stronger effect = lower value 0.968 | locus YGR078C, strain PAC10, stronger effect = lower value 1.03 | locus YGR135W, strain pre9, stronger effect = lower value 0.995 | locus YGR229C, strain SMI1, stronger effect = lower value 0.98 | locus YGR252W, strain gcn5, stronger effect = lower value 0.984 | locus YHR013C, strain ard1, stronger effect = lower value 0.963 | locus YHR027C, strain rpn1, stronger effect = lower value 0.976 | locus YHR030C, strain SLT2, stronger effect = lower value 0.99 and 0.914 | locus YHR079C, strain IRE1 (second series), stronger effect = lower value 0.991 | locus YHR079C, strain IRE1, stronger effect = lower value 0.912 | locus YHR094C, strain hxt1, stronger effect = lower value 0.989 | locus YHR129C, strain ARP1, stronger effect = lower value 0.989 | locus YHR142W, strain chs7, stronger effect = lower value 0.93 | locus YHR200W, strain rpn10, stronger effect = lower value 0.988 | locus YIL066C, strain RNR3, stronger effect = lower value 1.01 | locus YIL073C, strain SPO22, stronger effect = lower value 1.05 | locus YIL125W, strain kgd1, stronger effect = lower value 0.974 | locus YIR030C, strain dcg1, stronger effect = lower value 0.998 | locus YJL092W, strain hpr5, stronger effect = lower value 0.959 | locus YJL095W, strain BCK1 (second series), stronger effect = lower value 0.973 | locus YJL095W, strain BCK1, stronger effect = lower value 1.05 and 0.936 | locus YJL115W, strain asf1, stronger effect = lower value 0.974 | locus YJL129C, strain trk1, stronger effect = lower value 0.917 | locus YJL134W, strain LCB3, stronger effect = lower value 0.991 | locus YJL154C, strain vps35, stronger effect = lower value 0.957 | locus YJL164C, strain tpk1, stronger effect = lower value 0.986 | locus YJL166W, strain qcr8, stronger effect = lower value 0.993 | locus YJL168C, strain set2, stronger effect = lower value 0.996 | locus YJL187C, strain SWE1 (second series), stronger effect = lower value 1.04
